From PubChem BioAssay (Tox21)
Where “and” joins values, the source holds several entries; their conditions need not be identical. Equal entries are not always repeated. Records with an inconclusive call do not appear. Entries that show only a call come without a potency. A structure can be active in one record and inactive in another. Calls of active or inactive are those of the source. Unless noted, calls follow the shape of the dose curve; as a rule, active = well fitted curve in the direction sought with a large enough effect in the repeat runs; inconclusive = weak or mixed curves; inactive = no such curve, though single readings can be large; an effect the other way counts as inactive or inconclusive.

Key:
[1] = qHTS assay to identify small molecule agonists of the estrogen receptor alpha (ER-alpha) signaling pathway in the presence of an antagonist - cell viability counter screen (AID 1259386);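 also: series mostly up to about 92 µM; cells exposed to compounds for 22 h at 37 °C before the viability read; nearly all actives have a fitted effect of over 30% in size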
Outline: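 Cell viability in VM7Luc4E2 cells (endogenous full-length ER-alpha) measured by CellTiter-Fluor fluorescence in the same wells as the luciferase screen. Cells pre-cultured 5 days in charcoal-stripped serum, then treated 22 h with compounds at 15 concentrations plus 10.0nM ICI-182,780.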

[2] = target: Progesterone receptor (Homo sapiens) (UniProt P06401); test: qHTS assay to identify small molecule agonists of the progesterone receptor (PR) signaling pathway (AID 1346784; calls by dose curve; also: nearly all actives have a fitted effect of over 30% in size)
Outline: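 HEK 293T PR-UAS-bla reporter cells, 2% charcoal-stripped FBS; 6 hr settle at 37C/5% CO2, compound (DMSO) 16 hr, LiveBLAzer B/G FRET substrate 2 hr RT, fluorescence intensity read.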

[3] = target: Progesterone receptor (Homo sapiens) (UniProt P06401); test: qHTS assay to identify small molecule antagonists of the progesterone receptor (PR) signaling pathway (AID 1346795; active = well fitted inhibition curve with a large enough effect in the signal ratio in the repeat runs, not every such curve was filed as active; the % refers to the signal ratio)
Outline: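 Beta-lactamase reporter, HEK293T PR-UAS-bla line; 2% charcoal-stripped FBS; 6 hr pre-incubation, 37C/5% CO2. Compound + R5020 1 nM final, 16 hr. LiveBLAzer B/G FRET substrate, 2 hr RT; fluorescence intensity read.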

[4] = qHTS assay to identify small molecule antagonists of the progesterone receptor (PR) signaling pathway - cell viability counter screen (AID 1346798); also: series mostly up to about 92 µM; nearly all actives have a fitted effect of over 50% in size
Outline: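 Luminescence readout (CellTiter-Glo, 30 min, RT) of viability in PR-UAS-bla HEK293T cells exposed to compound and R5020 agonist for 16 hr at 37C, 5% CO2; run in the same wells as the beta-lactamase reporter read.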

[5] = qHTS assay to identify small molecule agonists of the progesterone receptor (PR) signaling pathway - cell viability counter screen (AID 1346799; calls by dose curve; also: nearly all actives have a fitted effect of over 45% in size)
Outline: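 HEK293T PR-UAS-bla, 3,000 cells/well, 2% charcoal-stripped FBS; 6 h settle, compound 16 h at 37C/5% CO2; LiveBLAzer 2 h RT, then CellTiter-Glo 30 min RT, luminescence read.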

[6] = qHTS assay to identify small molecule antagonists of the TGF-beta/Smad signaling pathway - cell viability counter screen (AID 1346824); also: nearly all actives have a fitted effect of over 50% in size
Outline: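 SBE-bla HEK 293T cells, incubated overnight, then compound plus 0.25 ng/mL TGF-beta1 (stock added) for 5 hr at 37 C. Viability was read in the same wells by CellTiter-Glo luminescence after 30 min at room temperature.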

[7] = qHTS assay to identify small molecule agonists of the TGF-beta/Smad signaling pathway - cell viability counter screen (AID 1346829); also: top concentration of the series differs between compounds; nearly all actives have a fitted effect of over 45% in size
Outline: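 In parallel with the Smad reporter read, viability of HEK 293T cells stably carrying SBE-bla is quantified by ATP luminescence following 5 hr compound treatment.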

[8] = qHTS assay to identify small molecule agonists of the TGF-beta/Smad signaling pathway (AID 1346859; active = well fitted activation curve with a large enough effect in the signal ratio in the repeat runs, not every such curve was filed as active; the % refers to the signal ratio; also: series mostly up to about 77 µM)
Outline: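 Read-out: fluorescence at 460 and 530 nm (405 nm excitation) after a 2 hr room-temperature incubation with beta-lactamase FRET substrate. SBE-bla HEK 293T cells had been treated with test compounds for 5 hr at 37 C.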

[9] = target: Thyrotropin-releasing hormone receptor (Homo sapiens) (UniProt P34981); test: qHTS assay to identify small molecule antagonists of the thyrotropin-releasing hormone receptor (TRHR) signaling pathway (AID 1346877; active = well fitted inhibition curve with a large enough effect in the repeat runs, not every such curve was filed as active; also: series mostly up to about 51 µM)
Outline: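 TRHR-expressing HEK293 cells loaded with calcium dye for 2 h at 37 C; compounds pre-incubated 5 min at room temperature before TRH challenge at 1 nM final. Intracellular calcium fluorescence read kinetically for 3 min; 15 concentrations in triplicate.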

[10] = target: Thyrotropin-releasing hormone receptor (Homo sapiens) (UniProt P34981); test: qHTS assay to identify small molecule agonists of the thyrotropin-releasing hormone receptor (TRHR) signaling pathway (AID 1346891; calls by dose curve; also: series mostly up to about 58 µM)
Outline: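 HEK293/TRHR cells, 1500 per well, 18 h 37 °C; Ca dye 2 h 37 °C; pin-tool compound addition (agonist mode); kinetic fluorescence 3 min, 1 s reads; 15 concentrations, triplicate.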

[11] = Human pregnane X receptor (PXR) small molecule agonists, qHTS cell viability counter screen (AID 1346977); also: nearly all actives have a fitted effect of over 50% in size
Outline: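 Fluorescence read-out (CellTiter-Fluor) of viability in PXR-Luc HepG2 cells, multiplexed with the luciferase agonist read. Compounds in DMSO added after 5hr plating; 24hr total exposure at 37C, 5% CO2.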

[12] = Caspase-3/7 induction in HepG2 cells by small molecules, qHTS assay (AID 1346978); also: nearly all actives have a fitted effect of over 15% in size
Outline: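 Wild-type HepG2 cells, 2,000/well, settled 5 hr at 37 C and 5% CO2, then compound-treated for 17 hr; caspase-3/7 activity read by luminescent Caspase-Glo 3/7 after 30 min at room temperature.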

[13] = Caspase-3/7 induction in CHO-K1 cells by small molecules, qHTS cell viability counter screen (AID 1346979); also: nearly all actives have a fitted effect of over 35% in size; also: potency is read from the fitted curve at half-maximal effect
Outline: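 CHO-K1 wt, 1,500 cells/well; 5hr pre-incubation 37C/5% CO2; compound pin transfer (DMSO); 16hr exposure; CellTiter-Fluor added, 1hr, fluorescence read.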

[14] = Caspase-3/7 induction in CHO-K1 cells by small molecules, qHTS assay (AID 1346980); also: nearly all actives have a fitted effect of over 15% in size
Outline: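 Wild-type CHO-K1 cells exposed to compounds for 17hr at 37 C, 5% CO2. Caspase-3/7 activity then measured by Caspase-Glo 3/7 luminescence after 30min at room temperature.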

[15] = Caspase-3/7 induction in HepG2 cells by small molecules, qHTS cell viability counter screen (AID 1346981); also: series mostly up to about 92 µM; nearly all actives have a fitted effect of over 30% in size
Outline: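 Wild-type HepG2 cells, 2,000/well, settled 5 hr at 37 C, 5% CO2 before compound addition. Viability read by CellTiter-Fluor fluorescence, reagent added after 16 hr compound exposure, then 1 hr at 37C, in the same wells as the caspase read.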

[16] = target: Nuclear receptor subfamily 1 group I member 2 (Homo sapiens) (UniProt O75469); test: Human pregnane X receptor (PXR) small molecule agonists, qHTS assay (AID 1346982); also: nearly all actives have a fitted effect of over 35% in size; also: potency is read from the fitted curve at half-maximal effect
Outline: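 PXR-Luc HepG2 reporter cells (CYP3A4-driven luciferase) in 5% charcoal-stripped FBS medium, plated 5 h before compound addition, then treated 24 h at 37C. Luciferase read by ONE-Glo luminescence after 30 min at room temperature.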

[17] = target: Acetylcholinesterase (Homo sapiens) (UniProt P22303); test: Acetylcholinesterase (AChE) small molecule antagonists: colormetric cell-based qHTS assay (AID 1347395; calls by dose curve; also: nearly all actives have a fitted effect of over 30% in size)
Outline: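 SH-SY5Y cells; cpd 30 min 37 C; + DTNB/acetylthiocholine, 90 min 37 C; colorimetric thiocholine read; qHTS.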

[18] = target: Nuclear receptor subfamily 1 group I member 2 (Rattus norvegicus) (UniProt Q9R1A7); test: Rat pregnane X receptor (rPXR) activation by small molecules, qHTS assay (AID 1346983); details: rPXR luciferase reporter cells, One-Glo luminescence, 24 h; stronger effect = higher value; also: nearly all actives have a fitted effect of over 20% in size
Outline: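 Cell-based rPXR activation assay: rPXR cells, 2,000 per well, rested 5hr at 37 C, then exposed to compounds in DMSO for 24 hr at 37 C. Luciferase activity read by One-Glo luminescence after 30 min at room temperature.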

[19] = target: Nuclear receptor subfamily 1 group I member 2 (Homo sapiens) (UniProt O75469); test: CYP3A4 induction through human pregnane X receptor (PXR) by small molecules, qHTS assay (AID 1346984); also: nearly all actives have a fitted effect of over 40% in size
Outline: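 DPX-2 HepG2 cells carrying a PXR response element and CYP3A4-promoter luciferase construct, treated with compounds 24 hr at 37C. Then P450-Glo CYP3A4 Luciferin-IPA substrate (3uM final) for 3 hr at 37C, One-Glo added, luminescence read.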

[20] = target: Nuclear receptor subfamily 1 group I member 2 (Homo sapiens) (UniProt O75469); test: Human pregnane X receptor (PXR) activation by small molecules, qHTS assay (AID 1346985); also: nearly all actives have a fitted effect of over 40% in size
Outline: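 DPX-2 cells (HepG2 co-transfected with a PXR response element and a CYP3A4-promoter luciferase construct) were seeded at 2,000 per well, rested 5 hr at 37C, then exposed to DMSO-dissolved compounds for 24 hr. Activation was read as luciferase luminescence.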

Nuclear receptor subfamily 1 group I member 2 (Homo sapiens), sequence (O75469 whole entry, looked up): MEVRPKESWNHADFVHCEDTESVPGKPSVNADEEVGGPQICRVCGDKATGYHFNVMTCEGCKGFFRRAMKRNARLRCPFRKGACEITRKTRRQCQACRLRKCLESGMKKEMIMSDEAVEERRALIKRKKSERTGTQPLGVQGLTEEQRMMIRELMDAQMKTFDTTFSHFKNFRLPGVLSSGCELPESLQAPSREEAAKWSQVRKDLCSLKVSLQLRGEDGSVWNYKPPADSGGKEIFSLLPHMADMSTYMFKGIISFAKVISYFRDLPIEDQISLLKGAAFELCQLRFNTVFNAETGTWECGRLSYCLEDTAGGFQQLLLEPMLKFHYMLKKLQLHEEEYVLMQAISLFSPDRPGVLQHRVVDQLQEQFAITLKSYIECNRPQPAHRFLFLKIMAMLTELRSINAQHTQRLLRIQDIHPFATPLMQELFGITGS
Progesterone receptor (Homo sapiens), sequence (P06401 whole entry, looked up): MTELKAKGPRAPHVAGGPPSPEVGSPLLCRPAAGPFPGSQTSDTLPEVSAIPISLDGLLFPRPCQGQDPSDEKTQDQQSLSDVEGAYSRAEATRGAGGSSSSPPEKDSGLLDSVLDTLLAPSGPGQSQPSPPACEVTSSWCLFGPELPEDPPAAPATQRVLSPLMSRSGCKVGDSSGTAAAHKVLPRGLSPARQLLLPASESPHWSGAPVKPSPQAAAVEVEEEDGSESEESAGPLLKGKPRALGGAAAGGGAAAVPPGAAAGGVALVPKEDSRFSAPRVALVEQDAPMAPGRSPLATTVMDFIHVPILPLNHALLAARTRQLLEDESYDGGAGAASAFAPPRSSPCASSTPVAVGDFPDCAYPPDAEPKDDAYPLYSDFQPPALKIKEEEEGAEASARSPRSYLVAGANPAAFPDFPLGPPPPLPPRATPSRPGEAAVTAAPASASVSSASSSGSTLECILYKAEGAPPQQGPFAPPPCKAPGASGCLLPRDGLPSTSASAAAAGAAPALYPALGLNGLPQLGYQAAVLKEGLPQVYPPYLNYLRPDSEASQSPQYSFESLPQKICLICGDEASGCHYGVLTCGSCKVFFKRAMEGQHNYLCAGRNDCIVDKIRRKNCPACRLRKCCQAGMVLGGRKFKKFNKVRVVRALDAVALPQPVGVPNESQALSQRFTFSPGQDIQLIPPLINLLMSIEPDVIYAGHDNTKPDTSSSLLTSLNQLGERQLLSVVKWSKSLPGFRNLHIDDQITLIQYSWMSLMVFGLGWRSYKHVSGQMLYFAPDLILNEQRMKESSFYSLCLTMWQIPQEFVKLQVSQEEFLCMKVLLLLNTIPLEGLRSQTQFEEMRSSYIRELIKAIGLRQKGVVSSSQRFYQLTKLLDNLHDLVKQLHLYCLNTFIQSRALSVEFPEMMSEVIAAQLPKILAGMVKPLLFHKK
Thyrotropin-releasing hormone receptor (Homo sapiens), sequence (P34981 whole entry, looked up): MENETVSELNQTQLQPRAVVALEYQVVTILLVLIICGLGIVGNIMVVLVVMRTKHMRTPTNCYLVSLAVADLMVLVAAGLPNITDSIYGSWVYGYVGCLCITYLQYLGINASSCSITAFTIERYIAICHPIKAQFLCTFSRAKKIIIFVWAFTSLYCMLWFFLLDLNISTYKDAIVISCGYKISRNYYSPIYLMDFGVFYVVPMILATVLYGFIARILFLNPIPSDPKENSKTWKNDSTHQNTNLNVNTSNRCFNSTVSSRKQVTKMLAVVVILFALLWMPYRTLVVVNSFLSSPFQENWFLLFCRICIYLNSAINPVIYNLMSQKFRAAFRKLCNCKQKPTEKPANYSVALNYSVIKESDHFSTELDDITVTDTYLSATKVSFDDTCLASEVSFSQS
Acetylcholinesterase (Homo sapiens), sequence (P22303 whole entry, looked up): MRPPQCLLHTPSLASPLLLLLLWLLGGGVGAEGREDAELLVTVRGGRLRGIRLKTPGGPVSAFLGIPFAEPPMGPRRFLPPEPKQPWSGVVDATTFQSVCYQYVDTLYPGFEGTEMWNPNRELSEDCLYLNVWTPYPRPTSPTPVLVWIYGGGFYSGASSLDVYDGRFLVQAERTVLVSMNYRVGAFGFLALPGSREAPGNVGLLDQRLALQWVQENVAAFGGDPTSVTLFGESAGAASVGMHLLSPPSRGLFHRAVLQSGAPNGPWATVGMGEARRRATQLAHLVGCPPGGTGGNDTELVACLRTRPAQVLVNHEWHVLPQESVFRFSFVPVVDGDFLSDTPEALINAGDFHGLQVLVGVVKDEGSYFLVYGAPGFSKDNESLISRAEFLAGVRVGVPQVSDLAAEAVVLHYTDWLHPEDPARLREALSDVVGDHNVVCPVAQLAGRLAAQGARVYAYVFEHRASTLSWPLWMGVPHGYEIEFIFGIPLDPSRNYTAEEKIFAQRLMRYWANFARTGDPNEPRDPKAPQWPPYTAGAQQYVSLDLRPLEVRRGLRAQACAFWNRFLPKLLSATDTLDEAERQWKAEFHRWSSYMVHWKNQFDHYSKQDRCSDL
Nuclear receptor subfamily 1 group I member 2 (Rattus norvegicus), sequence (Q9R1A7 whole entry, looked up): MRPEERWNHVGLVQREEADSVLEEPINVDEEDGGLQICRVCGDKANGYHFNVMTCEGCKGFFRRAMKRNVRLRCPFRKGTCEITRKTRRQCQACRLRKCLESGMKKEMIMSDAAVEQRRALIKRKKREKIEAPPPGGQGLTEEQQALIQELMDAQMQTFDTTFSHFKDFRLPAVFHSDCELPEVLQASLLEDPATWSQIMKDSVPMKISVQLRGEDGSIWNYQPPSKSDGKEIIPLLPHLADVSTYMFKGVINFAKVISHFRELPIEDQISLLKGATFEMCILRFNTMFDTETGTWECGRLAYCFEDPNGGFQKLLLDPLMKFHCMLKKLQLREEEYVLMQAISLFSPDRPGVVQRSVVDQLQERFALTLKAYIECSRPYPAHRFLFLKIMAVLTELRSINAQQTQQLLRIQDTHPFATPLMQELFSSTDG

Row | SMILES | Potency [1] | Potency [2] | Potency [3] | Potency [4] | Potency [5] | Potency [6] | Potency [7] | Potency [8] | Potency [9] | outcome [10] | Potency [11] | Potency [12] | Potency [13] | Potency [14] | Potency [15] | Potency [16] | Potency [17] | max activation [18] | Potency [19] | outcome [20]
1 | COc1ccc(CO)cc1 | inactive | inactive | inactive | inactive | inactive | inactive | inactive | inactive | inactive | inactive | inactive | inactive | inactive | inactive | inactive |  |  |  |  | 
2 | ClC(Cl)(Cl)Br | inactive | inactive | inactive | inactive | inactive | inactive | inactive | inactive | inactive | inactive | inactive | inactive | inactive | inactive | inactive | inactive | inactive |  |  | 
3 | Clc1ccccc1-c1nnc(-c2ccccc2Cl)nn1 | inactive | inactive | inactive | inactive | inactive | inactive | inactive | inactive | inactive | inactive | inactive | inactive | 54 µM (active) and inactive | inactive | inactive | 54 µM (active) and inactive | inactive |  |  | 
4 | C=CC(Cl)CCl (configuration not stated) | inactive | inactive | inactive | inactive | inactive | inactive | inactive | inactive | inactive | inactive | inactive | inactive | inactive | inactive | inactive | inactive | inactive |  |  | 
5 | Clc1ccc(C(Cl)(Cl)Cl)cc1 | inactive | inactive | inactive | inactive | inactive | inactive | inactive | inactive | inactive | inactive | inactive | inactive | inactive | inactive | inactive | inactive | inactive |  |  | 
6 | O=[N+]([O-])/N=C1\NCCN1Cc1ccc(Cl)nc1 | inactive | inactive | inactive | inactive | inactive | inactive | inactive | inactive | inactive | inactive | inactive | inactive | inactive | inactive | inactive | inactive | inactive | -0.749% (inactive) | inactive | inactive
7 | O=P(OCCCl)(OCCCl)OCCCl | inactive | inactive | inactive | inactive | inactive | inactive | inactive | inactive | inactive | inactive | inactive | inactive | inactive | inactive | inactive | inactive and 19.3 µM (active) | inactive |  |  | 
8 | CC(C)(C#N)N=NC(C)(C)C#N | inactive | inactive | inactive | inactive | inactive | inactive | inactive | inactive | inactive | inactive | inactive | inactive | inactive | inactive | inactive | inactive | inactive |  |  | 
